Tests used:
Assay in all cases: log2 ratio of Biotin-Ahx-Ub-VS probe labelling (fragment/DMSO); higher = less target engagement (more negative = stronger competition), active = hit call of the paper (q ≤ 0.05, log2 ratio ≤ -1)
Conditions in all cases: compound concentration: 200 uM; treatment time: 3 h
USP34 = USP34 (UniProt Q70CQ2)
Outline: (§1)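 Labelling with Biotin-Ahx-Ub-VS (0.5 µM final, 1 h) followed a 3 h triplicate treatment of HEK293T lysate (495 µg per sample, Tris/CHAPS/IGEPAL buffer with protease inhibitors) with fragment at 200 µM or vehicle. Labelled DUBs were NeutrAvidin-enriched, digested with LysC and trypsin, and run by diaPASEF LC-MS/MS. The values, average log2 fragment/vehicle ratios by unpaired t-test, come from global-median-normalised Spectronaut label-free quantities. Proteins with ≥2 unique peptides were used.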

USP36 = molecular target: T1, USP36 (UniProt Q9P275)
T1 sequence (whole entry): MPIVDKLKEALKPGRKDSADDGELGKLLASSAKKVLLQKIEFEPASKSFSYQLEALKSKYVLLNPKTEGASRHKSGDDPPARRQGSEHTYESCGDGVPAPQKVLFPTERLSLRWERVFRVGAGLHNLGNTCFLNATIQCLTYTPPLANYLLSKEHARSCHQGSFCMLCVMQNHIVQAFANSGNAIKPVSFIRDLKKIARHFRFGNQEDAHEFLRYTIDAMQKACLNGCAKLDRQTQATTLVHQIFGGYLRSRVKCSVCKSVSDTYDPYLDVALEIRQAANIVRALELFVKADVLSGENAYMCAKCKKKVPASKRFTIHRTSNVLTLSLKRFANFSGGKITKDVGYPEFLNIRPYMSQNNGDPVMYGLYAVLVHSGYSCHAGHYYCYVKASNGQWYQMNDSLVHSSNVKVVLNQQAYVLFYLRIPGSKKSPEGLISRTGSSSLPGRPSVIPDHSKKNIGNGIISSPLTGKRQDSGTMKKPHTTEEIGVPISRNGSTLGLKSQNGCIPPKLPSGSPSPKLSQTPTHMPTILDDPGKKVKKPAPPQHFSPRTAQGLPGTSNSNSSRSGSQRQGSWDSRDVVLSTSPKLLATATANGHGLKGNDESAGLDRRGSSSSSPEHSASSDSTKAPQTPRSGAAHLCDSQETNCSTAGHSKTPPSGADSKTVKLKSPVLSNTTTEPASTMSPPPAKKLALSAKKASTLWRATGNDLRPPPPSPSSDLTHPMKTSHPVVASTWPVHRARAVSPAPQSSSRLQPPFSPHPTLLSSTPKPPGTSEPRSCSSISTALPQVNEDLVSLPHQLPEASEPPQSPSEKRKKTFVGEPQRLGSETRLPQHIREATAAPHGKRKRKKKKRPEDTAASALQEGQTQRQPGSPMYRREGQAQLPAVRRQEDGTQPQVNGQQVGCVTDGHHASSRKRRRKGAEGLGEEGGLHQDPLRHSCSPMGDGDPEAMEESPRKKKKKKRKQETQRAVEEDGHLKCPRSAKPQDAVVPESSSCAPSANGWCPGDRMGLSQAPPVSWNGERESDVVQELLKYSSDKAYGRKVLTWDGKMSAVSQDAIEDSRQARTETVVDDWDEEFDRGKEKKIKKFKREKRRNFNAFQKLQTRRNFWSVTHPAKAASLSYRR
Outline: as §1

USP38 = molecular target: T2, USP38 (UniProt Q8NB14)
T2 sequence (whole entry): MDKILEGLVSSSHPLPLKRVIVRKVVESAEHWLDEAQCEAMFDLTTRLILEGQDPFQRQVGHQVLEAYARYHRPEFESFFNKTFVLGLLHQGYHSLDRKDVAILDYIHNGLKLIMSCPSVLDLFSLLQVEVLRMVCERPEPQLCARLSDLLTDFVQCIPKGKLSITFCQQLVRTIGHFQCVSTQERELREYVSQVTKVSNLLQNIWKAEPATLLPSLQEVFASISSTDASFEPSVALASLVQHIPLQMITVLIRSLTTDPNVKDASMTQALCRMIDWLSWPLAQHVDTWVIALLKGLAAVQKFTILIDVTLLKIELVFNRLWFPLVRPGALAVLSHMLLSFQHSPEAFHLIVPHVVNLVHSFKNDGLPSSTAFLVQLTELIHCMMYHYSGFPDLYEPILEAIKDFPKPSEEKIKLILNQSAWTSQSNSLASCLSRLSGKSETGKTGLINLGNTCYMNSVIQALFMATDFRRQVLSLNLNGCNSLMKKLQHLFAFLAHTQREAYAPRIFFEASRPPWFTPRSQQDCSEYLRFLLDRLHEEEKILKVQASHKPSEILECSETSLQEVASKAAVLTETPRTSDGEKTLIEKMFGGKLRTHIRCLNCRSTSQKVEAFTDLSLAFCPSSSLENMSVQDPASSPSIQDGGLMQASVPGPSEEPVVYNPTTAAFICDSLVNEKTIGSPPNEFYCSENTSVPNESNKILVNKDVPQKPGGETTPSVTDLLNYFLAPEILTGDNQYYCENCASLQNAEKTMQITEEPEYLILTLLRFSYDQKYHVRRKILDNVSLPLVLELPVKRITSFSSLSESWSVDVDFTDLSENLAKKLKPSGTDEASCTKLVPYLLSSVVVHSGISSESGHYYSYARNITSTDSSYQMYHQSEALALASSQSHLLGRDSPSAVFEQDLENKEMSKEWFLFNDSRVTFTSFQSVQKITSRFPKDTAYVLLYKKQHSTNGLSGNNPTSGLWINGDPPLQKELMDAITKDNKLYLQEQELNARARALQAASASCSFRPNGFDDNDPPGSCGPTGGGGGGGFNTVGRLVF
Outline: as §1

USP39 = molecular target: T3, USP39 (UniProt Q53GS9)
T3 sequence (whole entry): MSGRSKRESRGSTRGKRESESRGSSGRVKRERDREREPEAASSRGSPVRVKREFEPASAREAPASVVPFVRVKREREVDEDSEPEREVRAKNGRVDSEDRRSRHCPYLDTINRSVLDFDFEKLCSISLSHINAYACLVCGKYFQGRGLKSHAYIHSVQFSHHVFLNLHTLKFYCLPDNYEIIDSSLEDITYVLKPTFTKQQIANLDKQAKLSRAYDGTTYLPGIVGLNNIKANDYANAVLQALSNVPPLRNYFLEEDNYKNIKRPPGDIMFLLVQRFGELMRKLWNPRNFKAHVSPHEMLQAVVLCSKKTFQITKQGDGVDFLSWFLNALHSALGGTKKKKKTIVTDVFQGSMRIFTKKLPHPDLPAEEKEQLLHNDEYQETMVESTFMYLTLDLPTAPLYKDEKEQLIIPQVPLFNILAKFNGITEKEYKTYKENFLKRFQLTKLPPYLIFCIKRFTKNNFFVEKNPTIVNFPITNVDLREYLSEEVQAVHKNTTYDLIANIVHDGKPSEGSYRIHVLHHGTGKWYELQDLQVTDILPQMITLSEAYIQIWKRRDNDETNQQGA
Outline: as §1

USP4 = molecular target: T4, USP4 (UniProt Q13107)
T4 sequence (whole entry): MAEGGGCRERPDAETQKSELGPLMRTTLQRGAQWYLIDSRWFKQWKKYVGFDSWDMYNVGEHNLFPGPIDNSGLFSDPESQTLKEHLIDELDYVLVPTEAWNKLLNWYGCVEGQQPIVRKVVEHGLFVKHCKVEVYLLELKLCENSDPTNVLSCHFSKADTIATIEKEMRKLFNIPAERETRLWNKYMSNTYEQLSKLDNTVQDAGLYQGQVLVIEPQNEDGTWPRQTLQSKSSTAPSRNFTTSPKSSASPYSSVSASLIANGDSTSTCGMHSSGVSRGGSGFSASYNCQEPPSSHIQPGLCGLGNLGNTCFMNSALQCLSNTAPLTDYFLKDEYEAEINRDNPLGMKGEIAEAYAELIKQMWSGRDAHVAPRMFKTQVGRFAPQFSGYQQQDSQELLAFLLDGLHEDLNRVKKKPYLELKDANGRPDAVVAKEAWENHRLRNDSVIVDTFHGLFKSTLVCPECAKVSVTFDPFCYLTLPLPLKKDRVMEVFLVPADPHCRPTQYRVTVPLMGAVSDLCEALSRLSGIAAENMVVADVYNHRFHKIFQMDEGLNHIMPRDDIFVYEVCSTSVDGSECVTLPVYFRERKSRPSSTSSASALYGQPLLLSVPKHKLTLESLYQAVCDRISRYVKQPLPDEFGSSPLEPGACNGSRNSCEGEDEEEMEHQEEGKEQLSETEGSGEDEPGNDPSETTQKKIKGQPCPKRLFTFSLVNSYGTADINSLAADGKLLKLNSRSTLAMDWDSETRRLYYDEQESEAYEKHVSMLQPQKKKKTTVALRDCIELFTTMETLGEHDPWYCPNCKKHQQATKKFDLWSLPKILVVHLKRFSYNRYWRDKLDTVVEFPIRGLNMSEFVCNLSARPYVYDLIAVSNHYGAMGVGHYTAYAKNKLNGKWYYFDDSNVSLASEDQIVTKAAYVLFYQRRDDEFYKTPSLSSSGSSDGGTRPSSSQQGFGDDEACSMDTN
Outline: as §1

Measured: log2 ratio of Biotin-Ahx-Ub-VS probe labelling

Chain of USP34 (Q70CQ2 whole entry, the tested form may be a part): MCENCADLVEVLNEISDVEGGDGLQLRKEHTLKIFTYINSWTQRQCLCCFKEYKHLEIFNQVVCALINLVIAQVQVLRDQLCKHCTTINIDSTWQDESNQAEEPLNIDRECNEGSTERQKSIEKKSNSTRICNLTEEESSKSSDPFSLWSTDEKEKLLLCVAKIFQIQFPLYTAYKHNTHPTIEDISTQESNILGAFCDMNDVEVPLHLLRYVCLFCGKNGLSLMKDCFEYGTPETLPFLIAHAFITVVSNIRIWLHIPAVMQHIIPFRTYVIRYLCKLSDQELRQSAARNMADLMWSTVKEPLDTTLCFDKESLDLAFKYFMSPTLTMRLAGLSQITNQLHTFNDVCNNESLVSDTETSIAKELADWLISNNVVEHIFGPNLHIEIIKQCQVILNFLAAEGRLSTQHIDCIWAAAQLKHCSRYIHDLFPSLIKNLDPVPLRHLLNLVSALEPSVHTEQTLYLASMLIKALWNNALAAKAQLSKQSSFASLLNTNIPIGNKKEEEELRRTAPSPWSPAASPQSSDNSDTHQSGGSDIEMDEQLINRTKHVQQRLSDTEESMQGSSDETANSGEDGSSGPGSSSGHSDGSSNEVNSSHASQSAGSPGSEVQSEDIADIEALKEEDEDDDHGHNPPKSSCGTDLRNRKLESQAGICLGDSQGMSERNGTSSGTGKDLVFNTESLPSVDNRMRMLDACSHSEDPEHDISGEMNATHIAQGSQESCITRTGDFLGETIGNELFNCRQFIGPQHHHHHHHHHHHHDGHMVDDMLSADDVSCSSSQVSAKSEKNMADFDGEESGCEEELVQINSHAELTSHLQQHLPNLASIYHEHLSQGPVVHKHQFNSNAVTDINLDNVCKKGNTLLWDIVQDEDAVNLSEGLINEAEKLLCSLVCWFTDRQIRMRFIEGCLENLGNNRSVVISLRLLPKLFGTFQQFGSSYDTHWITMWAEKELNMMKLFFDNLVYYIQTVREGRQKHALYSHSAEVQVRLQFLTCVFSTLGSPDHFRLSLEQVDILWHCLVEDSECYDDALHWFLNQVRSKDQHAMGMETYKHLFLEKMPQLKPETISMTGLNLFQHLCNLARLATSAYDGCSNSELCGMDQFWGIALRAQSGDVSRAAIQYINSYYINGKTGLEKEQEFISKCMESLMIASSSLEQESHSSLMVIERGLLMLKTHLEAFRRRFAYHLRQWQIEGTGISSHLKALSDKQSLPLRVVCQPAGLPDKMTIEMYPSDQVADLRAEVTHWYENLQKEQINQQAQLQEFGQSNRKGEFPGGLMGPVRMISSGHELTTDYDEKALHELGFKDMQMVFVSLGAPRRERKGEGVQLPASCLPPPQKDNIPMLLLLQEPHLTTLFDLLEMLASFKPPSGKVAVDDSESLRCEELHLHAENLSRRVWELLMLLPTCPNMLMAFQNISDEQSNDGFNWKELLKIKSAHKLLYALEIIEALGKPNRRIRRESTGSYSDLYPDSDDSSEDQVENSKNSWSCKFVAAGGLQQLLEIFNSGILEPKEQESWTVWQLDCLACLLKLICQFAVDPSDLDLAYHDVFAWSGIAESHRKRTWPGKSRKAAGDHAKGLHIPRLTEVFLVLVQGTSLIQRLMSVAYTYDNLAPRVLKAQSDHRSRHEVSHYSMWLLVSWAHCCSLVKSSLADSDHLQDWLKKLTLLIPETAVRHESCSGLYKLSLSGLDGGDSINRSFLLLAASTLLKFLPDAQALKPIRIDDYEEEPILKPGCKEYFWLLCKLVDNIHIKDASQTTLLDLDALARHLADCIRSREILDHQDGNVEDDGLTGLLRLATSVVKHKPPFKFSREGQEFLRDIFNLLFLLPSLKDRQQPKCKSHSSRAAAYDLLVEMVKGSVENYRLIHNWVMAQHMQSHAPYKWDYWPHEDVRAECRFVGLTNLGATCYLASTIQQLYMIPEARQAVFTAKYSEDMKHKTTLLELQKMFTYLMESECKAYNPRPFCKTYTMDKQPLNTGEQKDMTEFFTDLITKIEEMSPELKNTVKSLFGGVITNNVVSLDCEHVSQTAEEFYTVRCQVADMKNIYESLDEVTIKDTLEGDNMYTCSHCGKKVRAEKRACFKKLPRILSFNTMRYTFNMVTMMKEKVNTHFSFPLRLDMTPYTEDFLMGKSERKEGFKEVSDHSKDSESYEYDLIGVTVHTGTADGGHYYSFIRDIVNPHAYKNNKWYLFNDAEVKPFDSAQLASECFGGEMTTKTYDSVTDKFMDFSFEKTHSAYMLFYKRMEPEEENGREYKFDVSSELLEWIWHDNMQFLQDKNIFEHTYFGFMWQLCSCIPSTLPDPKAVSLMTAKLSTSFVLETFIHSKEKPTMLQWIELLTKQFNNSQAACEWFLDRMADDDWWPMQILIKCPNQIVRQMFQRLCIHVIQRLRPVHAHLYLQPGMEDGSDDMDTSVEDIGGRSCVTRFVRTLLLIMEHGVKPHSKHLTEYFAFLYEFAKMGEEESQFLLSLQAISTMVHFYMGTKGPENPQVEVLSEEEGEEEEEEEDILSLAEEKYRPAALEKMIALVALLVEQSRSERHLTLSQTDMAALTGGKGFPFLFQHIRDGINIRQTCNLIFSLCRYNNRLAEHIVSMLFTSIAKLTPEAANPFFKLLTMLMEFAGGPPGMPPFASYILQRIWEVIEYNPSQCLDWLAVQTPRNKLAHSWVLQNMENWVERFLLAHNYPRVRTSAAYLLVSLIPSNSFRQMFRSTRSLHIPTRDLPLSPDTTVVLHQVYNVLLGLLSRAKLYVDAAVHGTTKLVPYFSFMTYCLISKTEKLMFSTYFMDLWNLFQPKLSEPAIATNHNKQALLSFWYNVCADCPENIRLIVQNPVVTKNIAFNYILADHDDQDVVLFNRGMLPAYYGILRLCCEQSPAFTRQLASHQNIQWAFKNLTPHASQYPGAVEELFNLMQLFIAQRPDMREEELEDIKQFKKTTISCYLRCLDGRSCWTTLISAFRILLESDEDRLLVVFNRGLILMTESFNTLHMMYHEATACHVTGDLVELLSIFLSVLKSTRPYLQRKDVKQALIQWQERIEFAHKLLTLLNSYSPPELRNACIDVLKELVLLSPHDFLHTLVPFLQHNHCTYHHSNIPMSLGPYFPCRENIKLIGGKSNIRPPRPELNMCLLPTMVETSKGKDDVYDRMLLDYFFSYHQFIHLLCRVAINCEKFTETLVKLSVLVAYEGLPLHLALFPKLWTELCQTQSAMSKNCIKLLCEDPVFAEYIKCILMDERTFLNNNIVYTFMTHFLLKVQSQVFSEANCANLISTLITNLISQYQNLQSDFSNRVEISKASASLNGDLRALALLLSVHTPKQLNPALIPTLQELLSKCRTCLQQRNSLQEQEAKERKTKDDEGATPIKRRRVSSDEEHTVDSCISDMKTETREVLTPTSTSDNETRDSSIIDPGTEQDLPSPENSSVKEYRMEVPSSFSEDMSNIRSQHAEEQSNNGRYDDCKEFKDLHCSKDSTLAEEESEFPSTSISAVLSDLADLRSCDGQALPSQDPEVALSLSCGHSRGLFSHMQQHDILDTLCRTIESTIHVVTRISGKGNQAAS

CN(C)C(=O)c1ccc(NC(=O)CCl)cc1
inactive: USP34 -0.218 | USP36 0.00972 | USP38 -0.0389 | USP39 0.0586 | USP4 -0.323

From the supplement of paper PMC11732987, “Enantioselective OTUD7B fragment discovery through chemoproteomics screening and high-throughput optimisation” (Communications Chemistry, 2025)
